# Sampled rows, rich in hits. Any-hit rate of the full collection: about 19%.
# HT1080 IDH1KD tx – qHTS for induction of synthetic lethality in tumor cells producing 2HG: qHTS for the HT-1080-IDH1KD cell line; HT-1080 IDH1 knockdown viability, ATP luminescence, 48 h; Potency, µM (series often up to 46.1 µM), inactives show at the highest dose activity, negative = toxicity, most hits filed as cytotoxic; hit rate 2% among 360,000;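 also: potency is read from the fitted curve at half-maximal effect; 0% = DMSO wells and -100% = cell-free medium wells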
#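 % activity derives from luminescence (CellTiter-Glo), normalised to DMSO and no-cell wells. HT-1080-IDH1KD cells, 750/well, had 48 h compound exposure at 37 °C.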
# HT1080-NT tox – qHTS for induction of synthetic lethality in tumor cells producing 2HG: qHTS for the HT-1080-NT fibrosarcoma cell line; hit rate 1.6% among 360,000; Potency, µM (doses to about 46.1 µM), for the others: at the top dose activity, negative = less viability, hits mostly cytotoxic; AID 686970, 2013; HT-1080-NT fibrosarcoma viability, CellTiter-Glo ATP luminescence, 48 h;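 also: NT is the 2HG producing partner of a matched IDH1 knockdown line; potency is read from the fitted curve at half-maximal effect; 0% = DMSO-treated cells and -100% = media-only wells without cells; nearly all actives have a fitted effect of over 55% in size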
#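 750 cells/well, RPMI + 5% FBS; 2 h settle, compound pin-transfer, 48 h at 37 degrees C. CellTiter-Glo 10 min RT, luminescence. Normalized to DMSO and media-only wells.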
# TDP1 cell CPT – qHTS for Inhibitors of human tyrosyl-DNA phosphodiesterase 1 (TDP1): qHTS in cells in presence of CPT | chicken DT40 Tdp1-/-;hTDP1 cells + 20 nM CPT, ATP luminescence, 48 h | Potency, µM (doses to about 46.2 µM), inactives show at the highest dose activity change, negative = growth inhibition, hits mostly inhibitors | AID 686979, 2013 | hit rate 12% among 420,000; also: potency is read from the fitted curve at half-maximal effect; nearly all actives have a fitted effect of over 55% in size
#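 Cell growth measured by CellTiter-Glo luminescence after a minimum 48 h, 37 C compound exposure with 20 nM CPT in Tdp1-knockout DT40 cells stably expressing hTDP1, seeded 400/well; qHTS titration format.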
# IL1B secr inh – qHTS for Inhibitors of Inflammasome Signaling: IL-1-beta AlphaLISA Primary Screen | THP-1 LPS/ATP IL-1B secretion, AlphaLISA, 16 h; hits give low values | activity change, % at 57.5 µM | hit rate 4.7% among 360,000; in the data active = activity change below about -50%; inconclusive = mostly about -30% to -49%
#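 THP-1 cells pretreated 1 hr with compounds (up to 57.5 uM final), then stimulated with LPS (250 ng/mL final) plus ATP (1.25 mM final); secreted IL-1B measured by AlphaLISA after 16 hr, decreased signal indicating inhibition.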
# TDP1 cell noCPT – qHTS for Inhibitors of human tyrosyl-DNA phosphodiesterase 1 (TDP1): qHTS in cells in absence of CPT | DT40 Tdp1-/- hTDP1 cells, no CPT, ATP luminescence, 48 h | Potency, µM (highest dose often 46.2 µM), for the others: at the top dose activity change, negative = growth inhibition, usual class: inhibitors | hit rate 15% among 420,000; also: potency is read from the fitted curve at half-maximal effect; nearly all actives have a fitted effect of over 55% in size
#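 A cellular qHTS used chicken DT40 cells lacking endogenous Tdp1 but carrying stably transfected human TDP1. Compounds were applied without camptothecin, and cell growth kinetics were judged by ATP-dependent luminescence after ≥48 hr.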
# Active calls of the source: *; ? = inconclusive; · = no result shown; [ ] = remark or other dose. Unless noted, calls follow the shape of the dose curve; as a rule, active = well fitted curve in the direction sought with a large enough effect; inconclusive = small, poorly fitted or top-dose-only effect, or another doubt; inactive = no such curve, though single readings can be large; an effect the other way counts as inactive or inconclusive. Unless noted, % is scaled to controls: 0 for no effect and ±100 for the full control effect.
SMILES,HT1080 IDH1KD tx,HT1080-NT tox,TDP1 cell CPT,IL1B secr inh,TDP1 cell noCPT
Cc1ccc(-n2nnnc2C2CCN(S(=O)(=O)c3ccc(OC(F)(F)F)cc3)CC2)cc1,·,·,-4%,·,-13%
COc1ccc(CNC(=S)Nc2ccc(Br)cc2)cc1,-11%,-11%,?,21,18µM*
CC1(C(=O)Nc2cnc3ccccc3c2)CCN1Cc1ccc(OC(F)(F)F)cc1 (stereo not given),?,?,?,10,?
CCc1nc2cc(C(=O)N3CCC[C@H]3CO)cc(NC(=O)c3ccccc3OC)c2n1C,·,·,11%[9.04 µM],·,-7%
Cc1cccc(-c2cc(NC=O)c3ncc(-c4cccc(C(=O)N(C)C)c4)n3c2)c1,0%,?,?,16,16µM*
CN(C)CCNC(=O)c1ccc(Sc2ccc(Br)cc2)c([N+](=O)[O-])c1,18µM*,23µM*,16µM*,-70*,23µM*
Cc1ccc(S(=O)(=O)N2CCCCC2)c(C)c1NS(C)(=O)=O,12%,?,-4%,-9,-7%
COCC#Cc1cnc2c(c1)C(=O)N([C@H](C)CO)C[C@H](C)[C@@H](CN(C)S(=O)(=O)c1ccccc1)O2,9%,9%,11%,20,0%
CCOc1ccccc1NC(=O)CNC(=O)c1nn(-c2ccc(OC)c(OC)c2)c(=O)c2ccccc12,-6%,-14%,?,-8,9.2µM*
CC1Cc2ccccc2N1C(=O)CNc1cccc(S(=O)(=O)N2CCCC2)c1 (stereo not given),-1%,-1%,15µM*,0,21µM*
CCOc1ccc(NC(=O)COc2cccc3cccnc23)cc1S(=O)(=O)N1CCCC1,?,-14%,?,-27,15µM*
CCc1cc2c(C)ccc(C)c2nc1SCC(=O)Nc1c(C)[nH]c(=O)[nH]c1=O,-10%,-9%,21µM*,-5,?
CN(C)c1ccc(/C=N\Nc2ccccn2)cc1,-17%,-12%,21µM*,-11,23µM*
COc1cccc(CNC(=O)c2ccncc2)c1,15%,23%,-3%,18,-4%
CCOC(=O)c1c(NC(=O)c2cc(C)on2)c2cc([N+](=O)[O-])ccc2n1C,-2%,-7%,8%,-1,9%
CC(=O)Nc1ccc(C=CC=Cc2cccc([N+](=O)[O-])c2)cc1,-30%,-2%,29µM*,-97*,?
CC1=CC(C)(C)N=C(Nc2ccc(C)cc2)S1,?,?,?,-65*,?
CCc1nn(C(CC)C(=O)NCc2cccc(OC)c2)c(=O)c2cc3occc3n12 (stereo not given),-2%,-3%,?,-3,13%
CCCCN(CCCC)C(=O)c1cc2ccccc2c(=O)o1,0%,-3%,?,6,16µM*
O=S(=O)(NCCc1nnc2ccc(SCc3ccc(C(F)(F)F)cc3)nn12)c1ccccc1,·,·,15µM*,·,?
CCNc1nc(C)nc2c1oc1ccccc12,-7%,0%,0.58µM*,8,-21%
Fc1ccc(CN2CCN(c3ncnc4scc(-c5ccccc5)c34)CC2)cc1,-2%,-16%,?,?,?
CCOC(=O)C(=CNc1ccc(C(F)(F)F)cc1Cl)C(=O)OCC,19%,27%,-6%,9,?
CC(=O)Oc1ccccc1C(=O)C=Cc1cccc([N+](=O)[O-])c1,16µM*,?,10µM*,-101*,21µM*
CN(C1=NS(=O)(=O)c2ccccc21)c1ccc(OC(=O)c2ccccc2)cc1,0%,-18%,0%,-14,?
SMILES,HT1080 IDH1KD tx,HT1080-NT tox,TDP1 cell CPT,IL1B secr inh,TDP1 cell noCPT
CCCCN(C(=O)c1ccc([N+](=O)[O-])o1)c1c(N)n(CCCC)c(=O)[nH]c1=O,3%,-1%,?,17,-17%
COc1ccc(CCNC(=O)c2c(Nc3ccccc3C)sc(C(=O)c3ccccc3)c2N)cc1OC,·,·,?,·,9.2µM*
CCN(CC(=O)Nc1ccc(NC(C)=O)cc1)C(=O)c1cccc(-n2cccc2)c1,4%,3%,-1%,-16,?
C#CCNC(=O)C[C@@H]1C[C@@]2(C(=O)OCC)CCCC=C2N(Cc2ccc(Cl)cc2Cl)C1=O,5%,1%,?,-19,?
Cc1cccc(Cn2nnc3ccccc32)c1O,5%,9%,?,16,-22%
COc1ccc(/C=C/CN2CCN(CC(C)C)C(CCO)C2)cc1 (stereo not given),-1%,-1%,10%,-5,-1%
CCC(CC)C(=O)Nc1nc(-c2ccc3c(c2)CCN3C(=O)C2CC2)c(C)s1,-11%,-18%,?,49,23µM*
COc1ccc(NC(=O)c2cc(-c3ccco3)nc3ccccc23)cc1,?,?,-10%,11,?
OC(CC1CC12c1ccccc1-c1ncccc12)(c1ccccc1)c1ccccc1 (stereo not given),-29%,-29%,?,?,16µM*
Cc1cccc(CNC(=O)C2CCN(c3nn4cc(-c5ccc(F)cc5)nc4s3)CC2)c1,·,·,-25%,·,-30%
CCN(CC)S(=O)(=O)c1ccc2c3c(cccc13)C(=O)N2,0%,-6%,-17%,50,?
COc1cc(/C=N/NC(=O)c2ccc(NC(=O)C3CCCCC3)cc2)ccc1O,12µM*,?,3%,?,-11%
O=C(NCCN1C(=O)S/C(=C\c2ccc(Cl)cc2)C1=O)c1ccc(F)c(S(=O)(=O)N2CCOCC2)c1,8%,5%,6.5µM*,34,5.8µM*
CCCC(=O)N(c1ccc(OCC)cc1)C1C=CS(=O)(=O)C1 (stereo not given),-3%,4%,-14%,7,1%
Cc1ccc(S(=O)(=O)N2CCCN(C)c3nc4ccccc4nc32)cc1,-19%,-10%,?,-2,16µM*
COc1cccc(CNc2nc(-c3cccnc3)nc3ccccc23)c1,?,?,?,-93*,?
CC1=C(C(=O)N2CCCCCC2)CC(CC(=O)NC2CCCCC2)C(=O)N1Cc1ccc(F)cc1 (stereo not given),-16%,-18%,?,·,?

# Screening data: PubChem, National Center for Advancing Translational Sciences (NCATS)
